Laboratory results from PubChem BioAssay (NCATS).
Results filed as inconclusive are left out. Active and inactive are the calls of the source. The call rests on the fitted dose curve; in most records, active means well fitted inhibition curve with a large enough effect; inconclusive means small, poorly fitted or top-dose-only effect; inactive means flat fitted curve, though single readings scatter.

Columns and labels:
Assay in all cases: qHTS profiling for inhibitors of Plasmodium falciparum proliferation (AID 504749); further: nearly all actives have a fitted effect of over 60% in size
Details in all cases: P. falciparum in erythrocytes, SYBR Green DNA, 72 h
[1] = system: CP192
In short: (§1)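 P. falciparum-infected erythrocytes (0.3% parasitemia, 2.5% hematocrit final) were exposed to compounds for 72 h at 37 C in 5% CO2, then lysed with SYBR Green buffer overnight at room temperature; parasite DNA fluorescence was normalized to artemisinin and DMSO controls.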

[2] = system: CP194
In short: as §1

[3] = system: CP201
In short: as §1

[4] = system: CP203
In short: as §1

[5] = system: CP211
In short: as §1

[6] = system: CP215
In short: as §1

[7] = system: CP217
In short: as §1

[8] = system: CP237
In short: as §1

[9] = system: CP238
In short: as §1

[10] = system: CP247
In short: as §1

Measured: Potency
Potency means the concentration at half of the fitted maximal effect.

CC[C@]1(O)CC2CN(CCc3c([nH]c4ccccc34)[C@@](C(=O)OC)(c3cc4c(cc3OC)N(C)[C@H]3[C@@](O)(C(=O)OC)[C@H](OC(C)=O)[C@]5(CC)C=CCN6CC[C@]43[C@@H]65)C2)C1 (stereo not given in full)
active: [1] 4260 nM | [2] 3010 nM | [3] 4780 nM | [4] 4260 nM | [5] 1510 nM | [6] 2130 nM | [7] 3980 nM | [8] 158 nM | [9] 3160 nM | [10] 355 nM

CC(=O)O[C@H]1C(=O)[C@@]2(C)[C@H]([C@H](OC(=O)c3ccccc3)[C@]3(O)C[C@H](OC(=O)[C@H](O)[C@@H](NC(=O)c4ccccc4)c4ccccc4)C(C)=C1C3(C)C)[C@]1(OC(C)=O)CO[C@@H]1C[C@@H]2O
active: [1] 675 nM | [2] 675 nM | [3] 953 nM | [4] 849 nM | [5] 478 nM | [6] 1350 nM | [7] 562 nM | [8] 708 nM | [9] 251 nM | [10] 355 nM
